Test results: PubChem BioAssay
Records with an inconclusive call do not appear. The source made the active and inactive calls.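 How the source made its calls, unless noted: active means inhibition above 50%, about 3 SD of the validation set; inactive means the rest.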

Assays:
[1] = rapamycin-like changes in RPL19A-GFP expression – cell-based, S. cerevisiae, multiplex flow cytometry, primary screen (AID 1862; in the data active means percent of DMSO control GFP below about 86%;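 further: lower values mimic rapamycin by blocking the RPL19A rise seen in DMSO cells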); settings: S. cerevisiae RPL19A-GFP strain, flow cytometry fluorescence, 3 h; at 10 µM; stronger effect = lower value
[2] = TOR pathway GLN3 branch reporter MEP2-GFP changes – S. cerevisiae, multiplex flow cytometry, primary screen (AID 1867;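 active means GFP response, as percent of the DMSO control, above the screen-wide mean plus 3 SD, about 139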;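 further: median GFP channel fluorescence of barcode-gated MEP2-GFP cells measured by flow cytometry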); settings: S. cerevisiae MEP2-GFP strain, 3 h, at 10 µM, stronger effect = higher value, 100% means same as DMSO wells
[3] = TOR pathway RTG branch CIT2 reporter changes – S. cerevisiae, GFP fusion, multiplex flow cytometry, primary screen (AID 1870;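 active means percent response above a set limit, the screen-wide mean plus 3 SD, cut at about 130% in these data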;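 further: barcoded CIT2-GFP strain pooled with four other GFP strains with rapamycin as positive control; median GFP fluorescence per well over plate mean of DMSO wells so 100% = DMSO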); settings: S. cerevisiae CIT2-GFP expression, 3 h, at 10 µM, stronger effect = higher value
[4] = TOR pathway LAP4-GFP level changes – S. cerevisiae, multiplex flow cytometry, primary screen (AID 1873;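 active means GFP signal, as percent of the solvent control, above the screen mean plus 3 SD, about 149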); settings: S. cerevisiae LAP4-GFP expression, 3 h, at 10 µM, stronger effect = higher value
[5] = yeast AGP1-GFP level changes, GLN3 branch – cell-based, multiplex flow cytometry, S. cerevisiae, primary screen (AID 1887;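 active means GFP signal above the screen-wide mean plus 3 SD, that is over about 124.5% of the solvent control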;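 further: AGP1-GFP fusion strain of S. cerevisiae within a five-strain barcoded multiplex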); settings: 3 h, at 10 µM, stronger effect = higher value
[6] = reduced mouse 2C T cell binding to pMHC/ICAM-1 vesicles – MLPCN validation set, flow cytometry, LFA-1/ICAM-1 modulator project, pilot screen (AID 2523;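 active means response below a set limit, under 55% cells CD8-positive and vesicle-bound, and CD8 cells' 90th-percentile brightness under 279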;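 on vesicle binding response: mean PE anti-B7-1 fluorescence of CD8+ cells relative to row control; 100% = QL9-loaded vesicles with DMSO vehicle in the same plate row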); settings: 2C mouse CD8+ T cells, at 7 µM, stronger effect = lower value; double positive events: measured here: CD8+/vesicle+ event percentage
[7] = molecular target: Integrin beta-1 (Homo sapiens) + Integrin alpha-4 (Homo sapiens) (UniProt P13612+P05556); experiment: alpha4beta1 integrin LIBS antibody binding reduction – U937 cells, HUTS-21 mAb, flow cytometry, validation set, VLA-4 allosteric modulator project, pilot screen (AID 2674); settings: HUTS-21 LIBS mAb binding, at 6.7 µM, stronger effect = higher value, binding induced by LDV ligand;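 further: antibody binding induced by the VLA-4 ligand LDV present at three times its Kd; 0% = LDV ligand with antibody and no compound and 100% = antibody without LDV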
[8] = calorie-restriction mimetic ROS inhibitors, yeast – validation compound set, pilot screen (AID 2706;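 active means superoxide response below 65% of plate, a cut near 3 SD across the whole screen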;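 further: yeast exposed to compound for one week at 30 degrees C before staining; 100% = mean of all compound wells on the same plate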); settings: S. cerevisiae aging, superoxide DHE fluorescence; at 10 µM; stronger effect = lower value
[9] = molecular target: Beta-adrenergic receptor kinase 1 (Homo sapiens) (UniProt P25098); experiment: GRK2 binders displacing RNA aptamer, biochemical, validation, human GRK2, bead flow cytometry (AID 488806;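 active means aptamer binding inhibition above 30%, about 3 SD of noise from non-fluorescent compounds; inactive means inhibition at or below 30%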); settings: bead-bound GRK2, FAM-aptamer displacement, at 10 µM, stronger effect = higher value
[10] = molecular target: Beta-2 adrenergic receptor (Homo sapiens) (UniProt P07550); experiment: agonist-induced loss of surface beta2AR – cell-based, FAP fluorogen, flow cytometry, validation set, pilot screen (AID 504459;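 active means percent response above 42, roughly 3 SD of non-fluorescent test compounds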;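 further: agonist-driven loss of surface beta2AR via internalization measured by FAP dye flow cytometry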); settings: Am2.2-beta2AR cells, at 10 µM, stronger effect = higher value
[11] = molecular target: AP-2 complex subunit beta (Homo sapiens) (UniProt P63010); experiment: beta-arrestin/AP2 interaction blockers – biochemical, validation set, GST-AP2 beads, flow cytometry, pilot screen (AID 504541;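 active means inhibition above 54%, about 3 SD of non-fluorescent compounds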;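 further: AP2 carries R879A mutation and is captured from E. coli lysate; bead-bound FITC arrestin peptide fluorescence measuring arrestin peptide binding to AP2; 0% = DMSO wells and 100% = excess unlabeled arrestin peptide control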); settings: FITC arrestin peptide, at 10 µM, stronger effect = higher value, AP2 beta2 appendage fragment, R879A mutant
[12] = cytosolic pH regulators acting via V-ATPase – S. cerevisiae, pHLuorin, HTS validation (AID 504600; in the data active means response above about 15%;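 further: plate controls were DMSO for no effect and reference compound for full effect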); settings: V-ATPase proton transport, at 10 µM, stronger effect = higher value
[13] = system: anti-desmoglein-3 scFv antibody binding to human DSG3; experiment: blockers of pathogenic pemphigus antibody–desmoglein-3 binding – biochemical, validation compound set, bead-based, flow cytometry, pilot screen (AID 588368;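 active means binding below the plate cutoff, the plate median minus 3 SD, with a reading above zero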;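 further: signal is the median channel fluorescence of bead-bound GFP antibody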); settings: Protein G beads, DSG3-Fc, scFv-GFP binding, at 10 µM, stronger effect = lower value
[14] = Nile Red efflux blockade in pump-expressing yeast – validation compound set, multiplex, phenotypic, pilot screen (AID 588506;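 active means efflux inhibition above 0.42, the validation set average plus 4 SD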;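 further: Nile Red retained in cells so higher fluorescence means more efflux inhibition; 0 = negative control wells and 1 = enniatin B 25 µM full block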); settings: S. cerevisiae pump-expressing triplex, Nile Red efflux flow cytometry; at 10 µM; stronger effect = higher value; the pumps come from Candida albicans
[15] = molecular target: ATP-binding cassette sub-family B member 6 (Homo sapiens) (UniProt Q9NP58); experiment: blockers of ABCB6-driven porphyrin uptake – K562-ABCB6 cells, flow cytometry, validation set, pilot screen (AID 588550;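 active means inhibition above the screen-wide mean plus 3 SD, about 51%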;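 further: 0% = DMSO wells and 100% = benzethonium chloride 70 µM positive control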); settings: K562-ABCB6 porphyrin accumulation, 1 h, at 10 µM, stronger effect = higher value
[16] = AML differentiation inducers, ER-HoxA9 marrow cells – cell-based, GFP/MAC1 double positive, flow cytometry, validation set, primary screen (AID 588685;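 active means differentiation response of at least 50%, scaled between solvent and reference control, from cells with both markers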;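 further: compound exposure lasts four days before antibody staining and flow analysis; 0% = DMSO wells and 100% = 5 µM fulvestrant positive control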); settings: stronger effect = higher value, normalized: vehicle 0, fulvestrant 100

Integrin beta-1 (Homo sapiens) + Integrin alpha-4 (Homo sapiens), sequence (P05556 whole entry, looked up): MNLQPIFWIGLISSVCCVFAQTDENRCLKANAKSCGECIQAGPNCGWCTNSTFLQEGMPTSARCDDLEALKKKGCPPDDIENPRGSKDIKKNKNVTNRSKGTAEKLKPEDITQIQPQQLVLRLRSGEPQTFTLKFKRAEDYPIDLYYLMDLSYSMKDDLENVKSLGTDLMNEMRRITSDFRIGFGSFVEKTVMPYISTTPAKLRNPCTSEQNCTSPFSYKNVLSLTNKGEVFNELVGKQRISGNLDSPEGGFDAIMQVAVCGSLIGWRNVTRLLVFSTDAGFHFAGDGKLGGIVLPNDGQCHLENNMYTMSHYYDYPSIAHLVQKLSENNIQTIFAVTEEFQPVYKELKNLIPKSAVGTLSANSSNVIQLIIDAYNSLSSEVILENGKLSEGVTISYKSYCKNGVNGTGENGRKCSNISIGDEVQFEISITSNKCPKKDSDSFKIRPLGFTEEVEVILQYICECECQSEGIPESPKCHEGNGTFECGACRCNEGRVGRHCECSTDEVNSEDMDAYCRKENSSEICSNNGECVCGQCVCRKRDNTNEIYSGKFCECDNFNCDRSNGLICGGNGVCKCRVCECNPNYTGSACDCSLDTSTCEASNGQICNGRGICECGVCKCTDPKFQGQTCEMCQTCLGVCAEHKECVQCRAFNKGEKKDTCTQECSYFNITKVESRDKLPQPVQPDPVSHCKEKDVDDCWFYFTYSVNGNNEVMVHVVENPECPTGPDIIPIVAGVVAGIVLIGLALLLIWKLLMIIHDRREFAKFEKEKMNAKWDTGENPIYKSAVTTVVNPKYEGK
Integrin beta-1 (Homo sapiens) + Integrin alpha-4 (Homo sapiens), sequence (P13612 whole entry, looked up): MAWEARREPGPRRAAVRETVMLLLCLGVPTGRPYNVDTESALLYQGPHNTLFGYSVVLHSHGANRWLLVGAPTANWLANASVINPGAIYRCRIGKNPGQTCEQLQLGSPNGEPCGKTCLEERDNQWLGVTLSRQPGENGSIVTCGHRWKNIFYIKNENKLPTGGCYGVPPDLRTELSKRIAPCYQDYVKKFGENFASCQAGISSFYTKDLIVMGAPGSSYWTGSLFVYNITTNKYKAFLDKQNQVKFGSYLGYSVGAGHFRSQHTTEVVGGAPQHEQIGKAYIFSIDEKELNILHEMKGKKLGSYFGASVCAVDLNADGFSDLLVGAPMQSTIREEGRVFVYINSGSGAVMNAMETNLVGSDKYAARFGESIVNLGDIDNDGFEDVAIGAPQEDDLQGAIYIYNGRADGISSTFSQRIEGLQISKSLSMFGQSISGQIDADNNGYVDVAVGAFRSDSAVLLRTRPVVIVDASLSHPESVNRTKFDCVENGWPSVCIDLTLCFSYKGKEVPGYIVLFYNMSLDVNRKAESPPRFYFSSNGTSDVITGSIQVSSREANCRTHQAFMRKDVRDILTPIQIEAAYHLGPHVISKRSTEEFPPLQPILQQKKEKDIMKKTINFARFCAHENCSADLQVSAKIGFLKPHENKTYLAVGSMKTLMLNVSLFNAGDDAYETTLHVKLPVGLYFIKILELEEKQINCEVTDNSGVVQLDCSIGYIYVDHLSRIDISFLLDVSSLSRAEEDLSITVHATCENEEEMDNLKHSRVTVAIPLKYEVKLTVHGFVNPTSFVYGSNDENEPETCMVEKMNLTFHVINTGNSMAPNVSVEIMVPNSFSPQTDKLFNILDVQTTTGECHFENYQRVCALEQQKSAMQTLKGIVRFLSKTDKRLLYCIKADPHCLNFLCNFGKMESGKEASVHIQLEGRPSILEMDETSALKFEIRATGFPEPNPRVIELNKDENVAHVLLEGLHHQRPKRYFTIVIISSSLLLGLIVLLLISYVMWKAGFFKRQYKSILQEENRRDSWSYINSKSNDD
ATP-binding cassette sub-family B member 6 (Homo sapiens), sequence (Q9NP58 whole entry, looked up): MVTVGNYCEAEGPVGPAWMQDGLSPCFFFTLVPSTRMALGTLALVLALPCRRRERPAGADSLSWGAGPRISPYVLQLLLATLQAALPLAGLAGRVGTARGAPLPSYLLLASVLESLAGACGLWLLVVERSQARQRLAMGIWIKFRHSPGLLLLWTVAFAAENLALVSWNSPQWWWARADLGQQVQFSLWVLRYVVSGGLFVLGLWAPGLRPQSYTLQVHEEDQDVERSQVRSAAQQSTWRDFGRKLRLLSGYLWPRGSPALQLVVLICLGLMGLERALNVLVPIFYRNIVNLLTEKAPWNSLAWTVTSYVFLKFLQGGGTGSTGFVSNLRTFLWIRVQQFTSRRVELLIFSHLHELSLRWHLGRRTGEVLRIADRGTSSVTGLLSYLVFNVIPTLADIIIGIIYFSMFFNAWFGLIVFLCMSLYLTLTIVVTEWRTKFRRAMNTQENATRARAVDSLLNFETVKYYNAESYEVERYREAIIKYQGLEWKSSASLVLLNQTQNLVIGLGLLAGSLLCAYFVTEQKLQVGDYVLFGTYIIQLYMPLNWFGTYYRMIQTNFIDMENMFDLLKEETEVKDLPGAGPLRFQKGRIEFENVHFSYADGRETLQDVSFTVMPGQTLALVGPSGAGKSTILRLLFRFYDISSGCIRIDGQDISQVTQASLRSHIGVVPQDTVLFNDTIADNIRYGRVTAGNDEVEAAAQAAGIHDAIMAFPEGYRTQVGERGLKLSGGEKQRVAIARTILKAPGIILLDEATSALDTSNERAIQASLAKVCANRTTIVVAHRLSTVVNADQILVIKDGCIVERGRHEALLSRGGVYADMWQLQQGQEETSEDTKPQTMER
AP-2 complex subunit beta (Homo sapiens), sequence (P63010 whole entry, looked up, the tested form may be a part, one chain of several): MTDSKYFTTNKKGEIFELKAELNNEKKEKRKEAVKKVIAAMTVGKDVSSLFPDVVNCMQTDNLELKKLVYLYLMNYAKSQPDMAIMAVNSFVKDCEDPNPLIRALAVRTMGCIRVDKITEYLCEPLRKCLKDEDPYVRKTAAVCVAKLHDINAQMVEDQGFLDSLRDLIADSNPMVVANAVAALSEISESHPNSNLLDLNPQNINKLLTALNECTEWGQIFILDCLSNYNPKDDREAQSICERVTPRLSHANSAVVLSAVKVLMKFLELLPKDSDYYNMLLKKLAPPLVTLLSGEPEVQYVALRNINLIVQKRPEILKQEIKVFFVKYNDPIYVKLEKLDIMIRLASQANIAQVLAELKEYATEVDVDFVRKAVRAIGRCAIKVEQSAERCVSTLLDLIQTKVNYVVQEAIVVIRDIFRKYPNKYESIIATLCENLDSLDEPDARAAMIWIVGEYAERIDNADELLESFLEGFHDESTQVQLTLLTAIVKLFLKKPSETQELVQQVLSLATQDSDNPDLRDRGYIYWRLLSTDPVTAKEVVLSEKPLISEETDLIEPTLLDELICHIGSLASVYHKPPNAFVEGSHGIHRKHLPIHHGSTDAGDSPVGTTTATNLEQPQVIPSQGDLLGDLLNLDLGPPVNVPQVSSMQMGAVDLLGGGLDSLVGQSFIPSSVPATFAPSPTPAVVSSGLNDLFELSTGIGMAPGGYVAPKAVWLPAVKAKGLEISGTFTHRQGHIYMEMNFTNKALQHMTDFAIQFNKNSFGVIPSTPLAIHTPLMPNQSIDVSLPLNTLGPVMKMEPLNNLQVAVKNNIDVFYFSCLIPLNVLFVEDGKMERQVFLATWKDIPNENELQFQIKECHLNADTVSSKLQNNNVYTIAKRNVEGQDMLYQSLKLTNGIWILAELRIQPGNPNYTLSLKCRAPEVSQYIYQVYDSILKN
Beta-2 adrenergic receptor (Homo sapiens), sequence (P07550 whole entry, looked up): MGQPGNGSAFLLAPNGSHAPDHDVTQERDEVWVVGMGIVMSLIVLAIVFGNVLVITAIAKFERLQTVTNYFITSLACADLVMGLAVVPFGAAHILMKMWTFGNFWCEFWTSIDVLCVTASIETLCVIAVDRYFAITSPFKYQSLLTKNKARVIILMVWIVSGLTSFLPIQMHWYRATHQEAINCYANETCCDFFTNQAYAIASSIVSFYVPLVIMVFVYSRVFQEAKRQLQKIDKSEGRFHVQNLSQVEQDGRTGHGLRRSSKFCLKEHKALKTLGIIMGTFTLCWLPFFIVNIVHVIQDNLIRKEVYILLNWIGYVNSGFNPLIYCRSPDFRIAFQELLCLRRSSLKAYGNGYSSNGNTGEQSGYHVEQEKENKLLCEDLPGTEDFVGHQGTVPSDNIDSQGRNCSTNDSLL
Beta-adrenergic receptor kinase 1 (Homo sapiens), sequence (P25098 whole entry, looked up): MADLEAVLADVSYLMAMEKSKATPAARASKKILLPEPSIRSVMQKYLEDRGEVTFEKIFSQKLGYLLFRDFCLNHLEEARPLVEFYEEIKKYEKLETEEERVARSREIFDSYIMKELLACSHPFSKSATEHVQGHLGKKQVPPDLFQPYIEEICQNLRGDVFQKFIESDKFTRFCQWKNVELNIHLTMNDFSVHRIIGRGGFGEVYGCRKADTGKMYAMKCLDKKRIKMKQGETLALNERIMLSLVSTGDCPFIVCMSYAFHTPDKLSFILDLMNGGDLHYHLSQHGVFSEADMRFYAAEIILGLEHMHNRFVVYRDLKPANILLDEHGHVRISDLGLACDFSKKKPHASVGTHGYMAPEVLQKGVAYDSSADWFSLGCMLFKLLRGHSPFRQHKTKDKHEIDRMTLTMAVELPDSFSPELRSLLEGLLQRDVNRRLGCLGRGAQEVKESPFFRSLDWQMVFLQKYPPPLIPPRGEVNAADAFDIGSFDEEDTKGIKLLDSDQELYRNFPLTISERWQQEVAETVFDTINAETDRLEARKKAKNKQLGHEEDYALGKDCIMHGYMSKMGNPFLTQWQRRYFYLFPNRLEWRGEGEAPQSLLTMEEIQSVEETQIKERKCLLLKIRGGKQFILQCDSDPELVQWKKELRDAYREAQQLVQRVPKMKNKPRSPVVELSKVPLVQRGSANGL

COc1cc2c(cc1NCc1ccc3c(c1)OCO3)oc1ccccc12
inactive: percent of DMSO control GFP [1] 99.6% | GFP response vs DMSO [2] 133% | percent response of DMSO control [3] 112% | GFP response vs DMSO [4] 88% | GFP response, % of DMSO [5] 89.4% | vesicle binding response [6] 167% | inhibition [7] 1.61% | superoxide response (% of plate) [8] 99.1% | aptamer binding inhibition [9] 0% | response [10] 4.3% | inhibition [11] 47.4% | response [12] 8.06% | binding (% of control) [13] 103% | efflux inhibition (fraction of control) [14] 0.37 | inhibition [15] 0% | differentiation response [16] 8.19%
64%: double positive events [6]

N=c1c[n+](N2CCOCC2)[n-]o1
65%: double positive events [6]
inactive: percent of DMSO control GFP [1] 102% | GFP response vs DMSO [2] 106% | percent response of DMSO control [3] 112% | GFP response vs DMSO [4] 89.4% | GFP response, % of DMSO [5] 96.2% | vesicle binding response [6] 236% | inhibition [7] 13% | superoxide response (% of plate) [8] 92.1% | aptamer binding inhibition [9] 3% | response [10] -6.36% | inhibition [11] 3.46% | response [12] -0.08% | binding (% of control) [13] 95.1% | efflux inhibition (fraction of control) [14] -0.07 | inhibition [15] 9% | differentiation response [16] 7.09%

COc1cc(OC)c(-c2nc3cnccc3n2C)cc1OC
61.8%: double positive events [6]
inactive: percent of DMSO control GFP [1] 104% | GFP response vs DMSO [2] 100% | percent response of DMSO control [3] 115% | GFP response vs DMSO [4] 103% | GFP response, % of DMSO [5] 102% | vesicle binding response [6] 192% | inhibition [7] -4.6% | superoxide response (% of plate) [8] 97% | aptamer binding inhibition [9] 0% | response [10] -4.1% | inhibition [11] -2.31% | response [12] 4.97% | binding (% of control) [13] 97.6% | efflux inhibition (fraction of control) [14] -0.01 | inhibition [15] -11% | differentiation response [16] 3.18%

Cc1csc(N)n1
inactive: percent of DMSO control GFP [1] 101% | GFP response vs DMSO [2] 105% | percent response of DMSO control [3] 114% | GFP response vs DMSO [4] 86.9% | GFP response, % of DMSO [5] 101% | vesicle binding response [6] 201% | inhibition [7] -7.12% | superoxide response (% of plate) [8] 87% | aptamer binding inhibition [9] -1% | response [10] 4.23% | inhibition [11] 5.92% | response [12] -1.8% | binding (% of control) [13] 105% | efflux inhibition (fraction of control) [14] -0.31 | inhibition [15] 12% | differentiation response [16] 9.01%
69.2%: double positive events [6]

COc1ccc(NS(=O)(=O)c2ccc(N)cc2)nn1
56.9%: double positive events [6]
inactive: percent of DMSO control GFP [1] 97.3% | GFP response vs DMSO [2] 104% | percent response of DMSO control [3] 92.9% | GFP response vs DMSO [4] 120% | GFP response, % of DMSO [5] 102% | vesicle binding response [6] 162% | inhibition [7] 5.03% | superoxide response (% of plate) [8] 91.9% | aptamer binding inhibition [9] 6% | response [10] -5.23% | inhibition [11] 4.72% | response [12] 3.89% | binding (% of control) [13] 102% | efflux inhibition (fraction of control) [14] -0.17 | inhibition [15] 2% | differentiation response [16] -12%

Cc1ncoc1C(=O)N1CCCC(C(=O)c2ccc(-c3ccccc3)c(F)c2)C1 (stereo not given)
inactive: percent of DMSO control GFP [1] 102% | GFP response vs DMSO [2] 121% | percent response of DMSO control [3] 112% | GFP response vs DMSO [4] 76.5% | GFP response, % of DMSO [5] 94% | vesicle binding response [6] 220% | inhibition [7] -3.24% | superoxide response (% of plate) [8] 110% | aptamer binding inhibition [9] 8% | response [10] -19.4% | inhibition [11] 4.25% | response [12] -6.69% | binding (% of control) [13] 101% | efflux inhibition (fraction of control) [14] 0.01 | inhibition [15] 12% | differentiation response [16] 0.82%
49.9%: double positive events [6]

COc1ccc(C2CC(c3ccc([N+](=O)[O-])cc3)=NN2C(=O)c2ccccc2)cc1OC (stereo not given)
active: inhibition [11] 65.2% | efflux inhibition (fraction of control) [14] 0.59
inactive: percent of DMSO control GFP [1] 97.1% | GFP response vs DMSO [2] 101% | percent response of DMSO control [3] 97% | GFP response vs DMSO [4] 108% | GFP response, % of DMSO [5] 116% | vesicle binding response [6] 211% | inhibition [7] 13.4% | superoxide response (% of plate) [8] 79.1% | aptamer binding inhibition [9] 4% | response [10] 6.46% | response [12] -0.24% | binding (% of control) [13] 92.9% | inhibition [15] 0% | differentiation response [16] -12.9%
64.6%: double positive events [6]

COc1ccc(-c2c3c(=O)n(C)c(=O)n(C)c3cn2C2CCCCC2)cc1
58.5%: double positive events [6]
inactive: percent of DMSO control GFP [1] 95.2% | GFP response vs DMSO [2] 109% | percent response of DMSO control [3] 88.2% | GFP response vs DMSO [4] 113% | GFP response, % of DMSO [5] 92.6% | vesicle binding response [6] 132% | inhibition [7] -14.1% | superoxide response (% of plate) [8] 106% | aptamer binding inhibition [9] -1% | response [10] 14.9% | inhibition [11] 1.05% | response [12] 2.1% | binding (% of control) [13] 95.5% | efflux inhibition (fraction of control) [14] 0.05 | inhibition [15] 9% | differentiation response [16] -16.8%

COc1ccc(CNC(=O)c2c(O)c3cccc4c3n(c2=O)CCC4)cc1
57.5%: double positive events [6]
inactive: percent of DMSO control GFP [1] 104% | GFP response vs DMSO [2] 105% | percent response of DMSO control [3] 93.9% | GFP response vs DMSO [4] 94.4% | GFP response, % of DMSO [5] 99.4% | vesicle binding response [6] 18.9% | inhibition [7] -7.47% | superoxide response (% of plate) [8] 96.7% | aptamer binding inhibition [9] 9% | response [10] 4.63% | inhibition [11] 7.55% | response [12] -1.56% | binding (% of control) [13] 99.5% | inhibition [15] 5% | differentiation response [16] 1.17%
active: efflux inhibition (fraction of control) [14] 0.62

CC(C(=O)O)c1ccc(-c2ccccc2)c(F)c1 (stereo not given)
inactive: percent of DMSO control GFP [1] 94.8% | GFP response vs DMSO [2] 104% | percent response of DMSO control [3] 76.8% | GFP response vs DMSO [4] 128% | GFP response, % of DMSO [5] 84.8% | vesicle binding response [6] 1320% | inhibition [7] 1.62% | superoxide response (% of plate) [8] 106% | aptamer binding inhibition [9] -1% | response [10] -7.02% | inhibition [11] -9.46% | response [12] -1.04% | binding (% of control) [13] 103% | efflux inhibition (fraction of control) [14] 0.05 | inhibition [15] 1% | differentiation response [16] 0.24%
66.4%: double positive events [6]
